Compound activity: PubChem, National Center for Advancing Translational Sciences (NCATS)
Rows were chosen to be rich in hits. Some 14% of all compounds tested hit in one or more screens of this group.
A350 autofl: compound fluoresces in the Alexa 350 spectral region. Compound autofluorescence, 340/450 nm, Alexa 350 dye-equivalents; stronger effect = higher value. actives 11% (n = 59,000). AID 590. max dye-equivalent concentration, M; in the data active = max dye-equivalent concentration above about 10 nM; inconclusive = mostly about 1.1 nM to 9.6 nM
AID923: qHTS Assay for Allosteric/Competitive Inhibitors of Caspase-1: Spectroscopic Profiling in AFC Spectral Region | compound fluorescence, AFC spectral region (405/520 nm) | Potency, µM (series often up to 57.5 µM), for the others: at the top dose fluorescence increase, usual class: activators | AID 923, 2007 | actives 1.1% (n = 75,000); note: potency is the fitted concentration of half-maximal effect; 0% is about no effect
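Compound autofluorescence profiled at 405 nm ex/520 nm em during kinetic caspase 1 run (50 nM enzyme, 5 uM Ac-WEHD-AFC, HEPES pH 7.5, 10 mM DTT). Titration up to 57 uM; baseline from regression intercept, normalized to AFC standard curve.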
CRE-bla Fsk: alters forskolin-stimulated CRE reporter signaling in CHO cells | CHO CRE-bla reporter (cAMP response element driving beta-lactamase), forskolin EC10, beta-lactamase ratio | Potency, µM (series often up to 38.2 µM), without a hit: at the top dose activity change, negative = inhibition, most hits filed as activators | actives 2.5% (n = 71,000) | AID 662; active = well fitted activation curve with a large enough effect in the signal ratio, with a control signal flat, not every such curve was filed as active; inconclusive = small, poorly fitted or top-dose-only effect, or effect the other way, or a change in a side signal; the % refers to the signal ratio; note: potency is the fitted concentration of half-maximal effect; % of control where 0% means no effect
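CRE-bla CHO reporter cells treated with compound titration plus EC10 NKH 477 (water-soluble forskolin), incubated 3 h at 37 °C; CCF4 loading 2 h at room temperature, 460/530 nm emission ratio read, AC50 values derived for positive or negative modulators.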
4MU fluor: 4-MU region autofluorescence. compound autofluorescence, 340/450 nm, 4-MU equivalents; stronger effect = higher value. max dye-equivalent concentration, M. actives 11% (n = 59,000); in the data active = max dye-equivalent concentration above about 10 nM; inconclusive = mostly about 1.1 nM to 9.6 nM
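Compounds in 100 mM Tris, pH 8.0, sat 15 min at room temperature before fluorescence was read at 340 nm excitation/450 nm emission; a per-plate six-point 4-MU standard curve converted signals to dye-equivalent concentration at each compound concentration.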
HADH2 inhib: inhibitors of human HADH2 dehydrogenase; Potency, µM (titrated, usually from 57.1 µM), without a hit: at the highest dose activity change, negative = inhibition, hits mostly inhibitors; recombinant HADH2, NADH fluorescence, beta-hydroxybutyryl-CoA; Q99714; actives 3.4% (n = 73,000); note: potency is the fitted concentration of half-maximal effect; % is set by controls: 0 for no effect and ±100 for the full control effect; nearly all actives have a fitted effect of over 60% in size
Target sequence (Q99714 whole entry, looked up, one chain of several): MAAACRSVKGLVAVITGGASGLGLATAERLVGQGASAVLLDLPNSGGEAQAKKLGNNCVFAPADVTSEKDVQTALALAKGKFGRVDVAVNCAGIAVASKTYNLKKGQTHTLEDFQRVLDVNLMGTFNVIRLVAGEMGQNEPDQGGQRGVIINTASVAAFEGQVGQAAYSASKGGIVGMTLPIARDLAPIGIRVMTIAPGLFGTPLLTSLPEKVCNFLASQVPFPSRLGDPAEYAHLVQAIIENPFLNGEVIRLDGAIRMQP
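Read-out: 360 nm excitation, 450 nm emission, kinetic over 4 min. Conditions: His-tagged human HADH2 20 nM, pH 9.0 Tris with Tween-20, 1 mM NAD+, 90 uM beta-hydroxybutyryl-CoA.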
HSD17B inh: HSD17B dehydrogenase inhibition. actives 7.6% (n = 75,000). AID 893. Q99714. Potency, µM (doses to about 57.1 µM), for inactives: at the top dose activity change, negative = inhibition, usual class: inhibitors. recombinant HSD17B10, NADH fluorescence kinetic;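 note: the protocol describes HADH2 (HSD17B10) and not the HSD17B4 of the title; potency is the fitted concentration of half-maximal effect; % is set by controls: 0 for no effect and ±100 for the full control effect; nearly all actives have a fitted effect of over 70% in size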
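His-tagged E. coli-expressed HADH2 at 20 nM in 100 mM Tris-HCl pH 9.0 with 0.01 % Tween-20, preincubated 15 min with compound at room temperature. Reaction with 1 mM NAD+ and 90 uM beta-hydroxybutyryl coenzyme A; NADH fluorescence (360/450 nm) read kinetically over 4 min, last minus first point.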
Numbers without * were called inactive; i = inactive; ? = inconclusive; . = no result given; [ ] = remark or other dose. Unless noted, calls come from the whole dose curve; as a rule, active = well fitted curve in the direction sought with a large enough effect; inconclusive = small, poorly fitted or top-dose-only effect, or another doubt; inactive = no such curve, though single readings can be large; an effect the other way counts as inactive or inconclusive.

SMILES	A350 autofl	AID923	CRE-bla Fsk	4MU fluor	HADH2 inhib	HSD17B inh
COc1ccc(-c2nnc(NC(=O)c3ccc(S(=O)(=O)N4CCCc5ccccc54)cc3)o2)cc1	i	0.2%	?	i	20µM*	25.1µM*
CCOC(=O)c1oc2ccccc2c1NC(=O)COc1ccc(F)cc1	2.21e-08M*	0.2%	13.0%	2.09e-08M*	1.5%	-25.6%
Cc1ccc(C2C(C#N)=C(N)Oc3cc4c(cc32)OCO4)cc1 (stereo unspecified)	i	9.8%	-8.8%	i	14.7%	-11.2%
CC(=O)Nc1c(C(=O)c2ccc(F)cc2)oc2ccccc12	1.26e-08M*	3.0%	1.6%	1.39e-08M*	-2.6%	0.6%
COC(=O)C1=C(C)OC(N)=C(C#N)C1c1ccccc1 (stereo unspecified)	i	1.9%	-6.3%	i	8.7%	47.8%
O=c1c2ccccc2n2cnnc2n1-c1ccccc1	4.25e-08M*	-0.1%	8.9%	4.27e-08M*	-8.8%	10.1%
Cc1cccc(CSc2nnc(-c3ccccn3)n2N)c1	9.95e-08M*	2.9%	-5.0%	7.89e-08M*	-7.2%	-19.1%
Cc1ccc2cc(-c3noc(C(C)(C)C)n3)c(=O)[nH]c2c1	1.83e-07M*	1.6%	-0.1%	2.15e-07M*	-10.6%	3.98µM*
Cc1ccc2[nH]c(=O)c(C(c3nnnn3CC3CCCO3)N3CCCc4ccccc43)cc2c1 (stereo unspecified)	1.21e-08M*	4.7%	17.7%	1.22e-08M*	-21.4%	31.6µM*
COc1ccc(O[C@H]2C=C[C@@H](c3ccccc3)O[C@H]2COC(=O)CC/C(C)=N\O[C@@H](C)CN2CCCCc3nc(C)c(C)cc32)cc1	.	-0.9%[11.5 µM]	.	.	-2.0%[11.4 µM]	9.1%[11.4 µM]
CCOC(=O)CSc1nc2sc3c(c2c(=O)n1CC)CC(C)(C)OC3	.	-1.3%	?	.	-17.2%	-8.8%
CCCN1C(=O)c2ccccc2NC1c1ccc(OC)cc1O (stereo unspecified)	8e-07M*	4.6%	11.9%	5.78e-07M*	41.0%	31.6µM*
c1ccc(C2=Nn3c(nnc3-c3ccncc3)SC2)cc1	?	1.0%	?	i	13.5%	4.3%
CCc1ccc(C2C(C#N)=C(N)SC(N)=C2C#N)cc1	.	1.2%	?	.	?	25.1µM*
Cc1ccccc1-c1nc(N2CCN(C)CC2)c2ccccc2n1	?	5.5%	?	?	-0.5%	20µM*
CC(C)(N=NC(C)(C)C(=N)N)C(=N)N	i	-1.5%[11.5 µM]	-4.8%[7.6 µM]	i	-9.8%[11.4 µM]	-6.1%[11.4 µM]
COc1ccc(Cn2c3nc4ccccc4nc3c3c(=O)n(Cc4ccco4)cnc32)cc1	4.01e-08M*	16.0%	12.6µM*	3.2e-08M*	?	15.8µM*
CN(C)Cc1ccccc1-c1nc(N(C)Cc2ccco2)c2ccccc2n1	i	-1.2%	24.0%	i	-5.7%	-12.4%
COc1ccc(C2C(C(C)=O)=C(O)C(=O)N2CCc2ccccc2)c(OC)c1 (stereo unspecified)	i	0.9%	-14.5%	i	-25.8%	-20.6%
NC(=NCc1ccc(Cl)c(Cl)c1)NC(=O)c1nc(Cl)c(N)nc1N	3.85e-07M*	1.9%	-1.6%	3.71e-07M*	?	25.1µM*
O=C(c1ccncc1)N1CCC[C@@]2(CCN(c3ccccc3)C2)C1	i	5.1%	-1.3%	i	13.6%	1.7%
CCOc1ccc(C2C(C#N)=C(N)SC(N)=C2C#N)cc1OCC	?	5.3%	7.94µM*	?	7.94µM*	?
O=C1Nc2ccc(I)cc2/C1=C/c1cc(Br)c(O)c(Br)c1	i	-2.6%	?	i	12.6µM*	7.94µM*
COc1ccc(C2OC3C(CO)OC(n4cnc5c(=O)[nH]c(N)nc54)C3O2)cc1 (stereo unspecified)	.	1.3%	.	.	.	5.0%
COc1ccc(N2CSC3=C(C#N)C(c4cccc(OC)c4OC)CC(=O)N3C2)cc1 (stereo unspecified)	.	3.2%	3.98µM*	.	2µM*	?
O=C(Cn1ccc2ccccc2c1=O)NCCC(=O)N1CCN(C2CCCCC2)CC1	i	-1.6%	8.3%	i	-6.7%	31.6µM*
